# Reference: ChEMBL document CHEMBL1961873, “Compounds: GSK PKIS; Assays: Nanosyn kinase panel” (2012)
# Tests used:
# [1] = target: T1, Aurora kinase A (Homo sapiens) (UniProt O14965); settings: at 1 µM;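 further: values are mean percent inhibition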
# T1 sequence (whole entry): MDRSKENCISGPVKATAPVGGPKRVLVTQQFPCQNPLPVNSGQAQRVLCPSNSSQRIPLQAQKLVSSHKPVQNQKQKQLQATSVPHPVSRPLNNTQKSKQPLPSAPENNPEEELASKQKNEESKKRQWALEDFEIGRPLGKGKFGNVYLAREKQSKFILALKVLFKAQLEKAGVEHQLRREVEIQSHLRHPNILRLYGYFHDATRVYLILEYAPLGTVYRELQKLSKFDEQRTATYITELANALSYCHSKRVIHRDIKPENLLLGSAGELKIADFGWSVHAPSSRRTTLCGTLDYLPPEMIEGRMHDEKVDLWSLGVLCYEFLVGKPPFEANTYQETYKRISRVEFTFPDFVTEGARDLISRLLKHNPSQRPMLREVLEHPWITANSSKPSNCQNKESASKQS
# [2] = target: Aurora kinase B (Homo sapiens) (UniProt Q96GD4); settings: at 0.1 µM
# [3] = target: Aurora kinase B (Homo sapiens) (UniProt Q96GD4); settings: at 1 µM
# [4] = target: T2, Aurora kinase C (Homo sapiens) (UniProt Q9UQB9); settings: at 0.1 µM
# T2 sequence (whole entry): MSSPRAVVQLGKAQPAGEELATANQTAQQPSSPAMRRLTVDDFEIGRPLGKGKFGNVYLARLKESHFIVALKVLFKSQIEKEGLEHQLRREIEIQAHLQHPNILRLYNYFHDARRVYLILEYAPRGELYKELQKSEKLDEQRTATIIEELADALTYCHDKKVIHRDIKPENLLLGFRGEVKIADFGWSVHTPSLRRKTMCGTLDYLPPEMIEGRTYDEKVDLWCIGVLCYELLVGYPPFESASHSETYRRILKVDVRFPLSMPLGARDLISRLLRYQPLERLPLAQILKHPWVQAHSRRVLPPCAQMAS
# [5] = target: T2, Aurora kinase C (Homo sapiens); settings: at 1 µM
# [6] = target: Serine/threonine-protein kinase 10 (Homo sapiens) (UniProt O94804); settings: at 0.1 µM
# [7] = target: Serine/threonine-protein kinase 10 (Homo sapiens) (UniProt O94804); settings: at 1 µM
# [8] = target: T3, Mitogen-activated protein kinase kinase kinase kinase 2 (Homo sapiens) (UniProt Q12851); settings: at 0.1 µM
# T3 sequence (whole entry): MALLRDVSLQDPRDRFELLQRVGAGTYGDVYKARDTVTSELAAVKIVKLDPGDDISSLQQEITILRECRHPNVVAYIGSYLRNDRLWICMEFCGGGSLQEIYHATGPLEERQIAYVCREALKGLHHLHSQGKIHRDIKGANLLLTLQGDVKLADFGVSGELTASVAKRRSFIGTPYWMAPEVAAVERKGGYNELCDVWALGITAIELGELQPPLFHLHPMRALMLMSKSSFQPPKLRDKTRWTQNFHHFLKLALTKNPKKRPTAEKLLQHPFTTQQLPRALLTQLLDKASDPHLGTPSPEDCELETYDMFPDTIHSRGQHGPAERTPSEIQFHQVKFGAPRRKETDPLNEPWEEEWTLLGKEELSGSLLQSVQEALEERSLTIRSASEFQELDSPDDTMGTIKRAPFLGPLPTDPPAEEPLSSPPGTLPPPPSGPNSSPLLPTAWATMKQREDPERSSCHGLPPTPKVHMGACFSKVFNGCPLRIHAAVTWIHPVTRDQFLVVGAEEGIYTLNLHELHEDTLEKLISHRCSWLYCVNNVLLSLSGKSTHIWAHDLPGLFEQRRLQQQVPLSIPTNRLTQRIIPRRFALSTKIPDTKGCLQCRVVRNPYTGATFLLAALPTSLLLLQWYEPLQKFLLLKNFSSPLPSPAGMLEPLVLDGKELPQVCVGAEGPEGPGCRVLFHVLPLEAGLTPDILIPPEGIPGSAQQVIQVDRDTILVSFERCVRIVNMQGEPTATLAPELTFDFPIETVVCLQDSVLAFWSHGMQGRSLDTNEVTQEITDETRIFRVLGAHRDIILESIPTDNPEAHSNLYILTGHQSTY
# [9] = target: T3, Mitogen-activated protein kinase kinase kinase kinase 2 (Homo sapiens); settings: at 1 µM
# [10] = target: Mitogen-activated protein kinase kinase kinase kinase 4 (Homo sapiens) (UniProt O95819); settings: at 0.1 µM
# [11] = target: Mitogen-activated protein kinase kinase kinase kinase 4 (Homo sapiens) (UniProt O95819); settings: at 1 µM
# [12] = target: Dual specificity mitogen-activated protein kinase kinase 1 (Homo sapiens) (UniProt Q02750); settings: at 0.1 µM
# [13] = target: Dual specificity mitogen-activated protein kinase kinase 1 (Homo sapiens) (UniProt Q02750); settings: at 1 µM
# [14] = target: Misshapen-like kinase 1 (Homo sapiens) (UniProt Q8N4C8); settings: at 0.1 µM
# [15] = target: Misshapen-like kinase 1 (Homo sapiens) (UniProt Q8N4C8); settings: at 1 µM
# [16] = target: T4, Serine/threonine-protein kinase 4 (Homo sapiens) (UniProt Q13043); settings: at 0.1 µM
# T4 sequence (whole entry): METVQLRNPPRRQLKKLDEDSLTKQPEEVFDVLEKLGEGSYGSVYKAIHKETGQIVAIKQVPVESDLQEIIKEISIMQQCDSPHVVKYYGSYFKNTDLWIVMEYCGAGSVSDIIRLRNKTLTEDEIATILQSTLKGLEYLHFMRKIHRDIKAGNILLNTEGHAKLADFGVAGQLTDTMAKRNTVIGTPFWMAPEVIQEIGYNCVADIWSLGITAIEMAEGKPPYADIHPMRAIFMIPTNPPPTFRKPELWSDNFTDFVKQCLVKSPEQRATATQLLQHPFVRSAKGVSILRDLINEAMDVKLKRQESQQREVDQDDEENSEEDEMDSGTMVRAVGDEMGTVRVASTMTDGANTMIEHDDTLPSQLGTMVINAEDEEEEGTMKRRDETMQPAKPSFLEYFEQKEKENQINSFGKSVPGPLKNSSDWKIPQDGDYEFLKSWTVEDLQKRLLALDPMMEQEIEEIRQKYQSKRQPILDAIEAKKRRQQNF
# [17] = target: T4, Serine/threonine-protein kinase 4 (Homo sapiens); settings: at 1 µM
# [18] = target: T5, Serine/threonine-protein kinase 3 (Homo sapiens) (UniProt Q13188); settings: at 0.1 µM
# T5 sequence (whole entry): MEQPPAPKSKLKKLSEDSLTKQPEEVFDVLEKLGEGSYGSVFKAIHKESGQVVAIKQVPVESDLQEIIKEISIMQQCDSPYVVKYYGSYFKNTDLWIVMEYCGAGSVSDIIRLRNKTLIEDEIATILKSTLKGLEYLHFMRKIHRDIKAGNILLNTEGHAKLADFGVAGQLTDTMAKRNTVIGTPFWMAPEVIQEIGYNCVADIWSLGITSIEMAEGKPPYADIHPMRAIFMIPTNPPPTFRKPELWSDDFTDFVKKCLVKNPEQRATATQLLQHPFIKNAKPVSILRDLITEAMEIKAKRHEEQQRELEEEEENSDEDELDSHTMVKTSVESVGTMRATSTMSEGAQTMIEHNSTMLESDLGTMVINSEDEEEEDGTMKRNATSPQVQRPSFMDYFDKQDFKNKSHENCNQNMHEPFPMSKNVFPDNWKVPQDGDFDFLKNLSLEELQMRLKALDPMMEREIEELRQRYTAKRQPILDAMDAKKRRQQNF
# [19] = target: T5, Serine/threonine-protein kinase 3 (Homo sapiens); settings: at 1 µM
# [20] = target: Serine/threonine-protein kinase 26 (Homo sapiens) (UniProt Q9P289); settings: at 0.1 µM
# Serine/threonine-protein kinase 26 (Homo sapiens), sequence (Q9P289 2-416 limits assumed): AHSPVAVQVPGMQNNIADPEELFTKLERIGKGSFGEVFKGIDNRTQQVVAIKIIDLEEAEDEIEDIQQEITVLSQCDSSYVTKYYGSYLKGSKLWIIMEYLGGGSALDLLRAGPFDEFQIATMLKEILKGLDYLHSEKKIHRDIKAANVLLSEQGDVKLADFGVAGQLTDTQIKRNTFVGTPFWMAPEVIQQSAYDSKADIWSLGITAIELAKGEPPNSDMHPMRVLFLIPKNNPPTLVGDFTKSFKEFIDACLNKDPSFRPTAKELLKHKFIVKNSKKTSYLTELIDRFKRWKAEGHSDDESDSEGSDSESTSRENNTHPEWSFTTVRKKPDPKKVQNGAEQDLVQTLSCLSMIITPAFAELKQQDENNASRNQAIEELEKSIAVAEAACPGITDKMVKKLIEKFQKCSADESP
# Mitogen-activated protein kinase kinase kinase kinase 4 (Homo sapiens), sequence (O95819 2-1239 limits assumed): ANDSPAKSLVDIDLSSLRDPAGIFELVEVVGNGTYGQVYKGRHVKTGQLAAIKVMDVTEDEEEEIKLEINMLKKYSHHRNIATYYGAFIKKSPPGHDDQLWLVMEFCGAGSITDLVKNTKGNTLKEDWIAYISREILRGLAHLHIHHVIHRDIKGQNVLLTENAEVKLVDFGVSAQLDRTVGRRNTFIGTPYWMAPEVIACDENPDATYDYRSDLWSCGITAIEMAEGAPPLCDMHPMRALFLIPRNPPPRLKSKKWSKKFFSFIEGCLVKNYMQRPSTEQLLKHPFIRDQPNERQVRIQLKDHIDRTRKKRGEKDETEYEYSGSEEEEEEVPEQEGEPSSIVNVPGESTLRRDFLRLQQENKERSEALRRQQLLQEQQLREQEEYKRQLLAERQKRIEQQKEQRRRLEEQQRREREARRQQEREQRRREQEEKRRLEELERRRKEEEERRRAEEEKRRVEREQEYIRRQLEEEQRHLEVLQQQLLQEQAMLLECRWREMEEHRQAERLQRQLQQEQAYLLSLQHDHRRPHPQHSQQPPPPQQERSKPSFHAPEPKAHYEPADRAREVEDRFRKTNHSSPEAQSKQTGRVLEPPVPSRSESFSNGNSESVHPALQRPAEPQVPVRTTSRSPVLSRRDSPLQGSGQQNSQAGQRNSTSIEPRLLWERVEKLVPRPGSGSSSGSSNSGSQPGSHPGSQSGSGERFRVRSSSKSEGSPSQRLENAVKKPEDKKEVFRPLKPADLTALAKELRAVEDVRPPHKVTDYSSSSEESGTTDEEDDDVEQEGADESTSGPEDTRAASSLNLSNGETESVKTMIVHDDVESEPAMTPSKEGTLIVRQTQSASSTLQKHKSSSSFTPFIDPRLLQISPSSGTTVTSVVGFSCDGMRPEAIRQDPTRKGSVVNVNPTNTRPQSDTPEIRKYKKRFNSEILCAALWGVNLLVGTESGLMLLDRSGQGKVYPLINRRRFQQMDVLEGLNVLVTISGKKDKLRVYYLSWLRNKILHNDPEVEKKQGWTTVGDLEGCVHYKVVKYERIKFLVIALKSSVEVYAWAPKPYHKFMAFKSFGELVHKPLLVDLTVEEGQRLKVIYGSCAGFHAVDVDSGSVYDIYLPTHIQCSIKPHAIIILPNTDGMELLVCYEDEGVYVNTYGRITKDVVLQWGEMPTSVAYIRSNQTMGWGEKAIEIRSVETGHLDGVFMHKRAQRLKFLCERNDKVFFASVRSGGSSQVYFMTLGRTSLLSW
# Serine/threonine-protein kinase 10 (Homo sapiens), sequence (O94804 whole entry, looked up): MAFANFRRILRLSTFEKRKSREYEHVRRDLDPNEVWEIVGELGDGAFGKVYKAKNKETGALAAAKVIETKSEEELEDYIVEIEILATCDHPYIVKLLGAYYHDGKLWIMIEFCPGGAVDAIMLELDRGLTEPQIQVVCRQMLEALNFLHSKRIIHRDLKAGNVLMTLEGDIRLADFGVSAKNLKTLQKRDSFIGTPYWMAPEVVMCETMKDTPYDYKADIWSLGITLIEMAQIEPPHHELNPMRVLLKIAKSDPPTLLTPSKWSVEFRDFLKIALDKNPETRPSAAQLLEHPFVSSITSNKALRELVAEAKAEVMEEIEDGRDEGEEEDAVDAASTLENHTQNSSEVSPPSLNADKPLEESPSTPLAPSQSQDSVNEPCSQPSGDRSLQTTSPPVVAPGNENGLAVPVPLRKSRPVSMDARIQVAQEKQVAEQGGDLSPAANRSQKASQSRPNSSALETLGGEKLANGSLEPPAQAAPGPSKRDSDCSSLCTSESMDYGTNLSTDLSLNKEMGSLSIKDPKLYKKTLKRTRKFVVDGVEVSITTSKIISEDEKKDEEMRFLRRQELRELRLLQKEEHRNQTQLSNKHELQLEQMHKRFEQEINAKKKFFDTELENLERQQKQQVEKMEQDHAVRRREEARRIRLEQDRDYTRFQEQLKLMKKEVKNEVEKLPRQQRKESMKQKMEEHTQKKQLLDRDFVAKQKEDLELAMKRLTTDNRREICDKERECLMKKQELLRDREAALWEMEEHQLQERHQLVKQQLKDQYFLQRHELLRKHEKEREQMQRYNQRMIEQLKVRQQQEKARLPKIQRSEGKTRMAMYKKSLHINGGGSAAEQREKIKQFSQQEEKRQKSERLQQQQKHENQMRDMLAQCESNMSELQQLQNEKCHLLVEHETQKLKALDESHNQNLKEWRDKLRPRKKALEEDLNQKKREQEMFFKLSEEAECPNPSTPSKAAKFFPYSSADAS
# Dual specificity mitogen-activated protein kinase kinase 1 (Homo sapiens), sequence (Q02750 whole entry): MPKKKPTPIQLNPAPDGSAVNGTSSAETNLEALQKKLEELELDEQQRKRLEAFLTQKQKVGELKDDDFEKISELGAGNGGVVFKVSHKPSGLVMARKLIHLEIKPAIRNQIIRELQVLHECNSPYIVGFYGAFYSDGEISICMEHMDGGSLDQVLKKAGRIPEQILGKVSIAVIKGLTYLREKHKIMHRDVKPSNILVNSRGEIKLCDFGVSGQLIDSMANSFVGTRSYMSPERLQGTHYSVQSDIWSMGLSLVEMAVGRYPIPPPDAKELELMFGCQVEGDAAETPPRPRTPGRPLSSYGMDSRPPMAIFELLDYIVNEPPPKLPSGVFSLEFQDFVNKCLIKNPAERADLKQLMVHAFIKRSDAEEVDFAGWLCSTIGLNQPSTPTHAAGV
# Aurora kinase B (Homo sapiens), sequence (Q96GD4 whole entry): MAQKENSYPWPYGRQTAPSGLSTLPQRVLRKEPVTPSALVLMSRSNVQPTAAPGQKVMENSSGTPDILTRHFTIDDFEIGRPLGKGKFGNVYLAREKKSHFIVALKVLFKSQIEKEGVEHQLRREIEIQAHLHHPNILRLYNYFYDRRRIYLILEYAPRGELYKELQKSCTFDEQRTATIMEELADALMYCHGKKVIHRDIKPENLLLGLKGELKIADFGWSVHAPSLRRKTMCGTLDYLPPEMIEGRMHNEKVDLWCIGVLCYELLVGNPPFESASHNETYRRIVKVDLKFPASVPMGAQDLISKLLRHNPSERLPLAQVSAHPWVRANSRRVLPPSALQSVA
# Misshapen-like kinase 1 (Homo sapiens), sequence (Q8N4C8 whole entry, looked up): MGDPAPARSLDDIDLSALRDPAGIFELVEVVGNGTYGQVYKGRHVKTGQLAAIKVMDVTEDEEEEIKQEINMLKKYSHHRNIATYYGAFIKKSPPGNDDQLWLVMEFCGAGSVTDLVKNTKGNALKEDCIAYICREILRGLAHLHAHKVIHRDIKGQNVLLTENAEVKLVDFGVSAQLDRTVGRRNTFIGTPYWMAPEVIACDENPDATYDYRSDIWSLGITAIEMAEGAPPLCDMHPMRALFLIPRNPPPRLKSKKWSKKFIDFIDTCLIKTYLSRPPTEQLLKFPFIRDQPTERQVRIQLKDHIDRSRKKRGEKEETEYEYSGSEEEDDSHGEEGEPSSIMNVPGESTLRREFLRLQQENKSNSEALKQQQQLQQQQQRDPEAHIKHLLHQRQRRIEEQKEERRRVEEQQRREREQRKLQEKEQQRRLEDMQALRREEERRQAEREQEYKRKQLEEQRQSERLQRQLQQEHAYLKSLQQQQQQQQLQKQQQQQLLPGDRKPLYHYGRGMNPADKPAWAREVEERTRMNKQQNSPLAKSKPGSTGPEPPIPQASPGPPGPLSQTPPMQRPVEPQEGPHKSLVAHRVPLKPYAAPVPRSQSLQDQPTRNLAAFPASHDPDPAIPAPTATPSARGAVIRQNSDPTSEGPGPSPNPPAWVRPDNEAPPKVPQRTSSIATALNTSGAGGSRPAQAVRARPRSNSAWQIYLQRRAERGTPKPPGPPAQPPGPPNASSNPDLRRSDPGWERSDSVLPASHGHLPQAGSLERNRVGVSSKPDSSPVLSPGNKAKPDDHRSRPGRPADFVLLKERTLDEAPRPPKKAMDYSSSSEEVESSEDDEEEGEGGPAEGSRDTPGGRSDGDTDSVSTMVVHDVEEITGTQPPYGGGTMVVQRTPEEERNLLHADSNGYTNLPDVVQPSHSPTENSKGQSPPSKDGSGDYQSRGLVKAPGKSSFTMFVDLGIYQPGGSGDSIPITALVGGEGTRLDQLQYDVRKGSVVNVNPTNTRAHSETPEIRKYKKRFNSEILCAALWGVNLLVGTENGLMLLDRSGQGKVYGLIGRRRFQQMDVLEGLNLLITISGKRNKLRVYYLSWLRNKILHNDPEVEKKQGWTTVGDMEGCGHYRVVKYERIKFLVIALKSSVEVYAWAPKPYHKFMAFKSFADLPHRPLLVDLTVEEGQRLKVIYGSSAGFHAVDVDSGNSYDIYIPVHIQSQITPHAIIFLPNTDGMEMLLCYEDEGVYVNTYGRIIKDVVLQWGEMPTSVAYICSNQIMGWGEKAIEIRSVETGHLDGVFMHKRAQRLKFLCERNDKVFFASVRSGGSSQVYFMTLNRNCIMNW
SMILES,inhibition [1] [%],inhibition [2] [%],inhibition [3] [%],inhibition [4] [%],inhibition [5] [%],inhibition [6] [%],inhibition [7] [%],inhibition [8] [%],inhibition [9] [%],inhibition [10] [%],inhibition [11] [%],inhibition [12] [%],inhibition [13] [%],inhibition [14] [%],inhibition [15] [%],inhibition [16] [%],inhibition [17] [%],inhibition [18] [%],inhibition [19] [%],inhibition [20] [%]
CC1=C(C(=O)Nc2ccc3[nH]ncc3c2)C(c2ccc(Cl)c(Cl)c2)CC(=O)N1 (stereo not given),70.2,1.32,19.5,3.19,28.2,3.78,5.17,-1.16,1.61,2.18,3.96,4.74,30.5,1.68,1.98,1.25,4.28,1.27,2.63,-1.2
CNC(=O)c1cncc(/C=C/c2c(Cl)cccc2Cl)c1,0.47,-2.93,2.43,-4.44,0.68,6.82,10.6,1.03,2.47,8.94,23,1.66,1.76,7.96,19.3,3.04,7.53,4.32,8.47,-1.2
Cc1ccc(C(=O)NC2CCCCC2)cc1-c1ccc(C(=O)NCC2CC2)cc1,4.4,3.05,7.57,2.71,14,7.27,6.5,2.78,2.05,2.48,0.87,4.37,4.68,4.93,1.64,5.76,4.46,6.92,4.05,1.41
COc1ccc2cc(-c3c(-c4ccncc4)nc(-c4ccc([S+](C)[O-])cc4)n3C)ccc2c1 (stereo not given),9.25,4.15,11,2.18,15.4,36,78.4,0.6,0.64,2.59,8.42,4.05,3.39,3.38,9.34,4.01,4.79,6.01,8.09,-0.63
CS(=O)(=O)Nc1ccc(N/C=C2\C(=O)Nc3ccccc32)cc1,47.6,7.77,43,6.66,61.1,-2.57,0.71,2.65,18.6,18.1,73,-3.18,-0.2,11.8,63.8,6.72,51.9,-0.42,24.6,0.42
NC(=O)c1ccc(-c2nc(-c3ccccn3)c(-c3ccc4c(c3)OCO4)[nH]2)cc1,3.93,4.83,4.45,1.68,-2.72,6.27,3.54,0.64,2.35,1.99,5.75,3.95,3.52,2.63,7.53,3.9,3.51,4.2,3.42,-0.92
CCn1c(-c2nonc2N)nc2cnc(Oc3cccc(NC(=O)c4ccc(OCCN5CCOCC5)cc4)c3)cc21,43,2.17,8.22,1.52,4.33,3.13,9.94,0.13,-1.08,6.11,13.2,3.5,3.8,6.17,12.5,2.14,3.43,2.3,3.84,-1.24
CS(=O)(=O)CCN(CC#N)Cc1ccc(-c2ccc3ncnc(Nc4ccc(OCc5cccc(F)c5)c(Cl)c4)c3c2)o1,-0.17,-3.61,0.96,-4.78,1.4,3.25,7.32,-0.14,-0.7,3.8,5,2.47,0.44,3.04,3.9,0.41,0.1,0.67,1.66,-1.31
COc1cc2ncn(-c3cc(O[C@@H](C)c4ccccc4Cl)c(C(N)=O)s3)c2cc1OC,18.1,8.64,38.8,8,49.3,54,79.5,6.14,20.2,5.91,32,4.3,3.99,9.25,28.5,8.63,40.3,11.8,34.8,-3.61
CCc1cccc(NC(=O)Nc2ccc(Oc3ccc4nc(NC(=O)OC)[nH]c4c3)cc2)c1,8.38,7.89,15.6,10.3,37.5,46.8,57.8,1.82,5.21,1.49,3.37,1.28,1.44,3.46,3.01,3.69,8.88,5.1,4.89,2.48
Nc1ncnc2occ(-c3ccc(NC(=O)Nc4cccc(C(F)(F)F)c4)cc3)c12,60.4,30.7,66.7,42.5,88.8,26.4,67.9,28.7,59.2,2.65,12.3,4.53,4.91,3.8,8.17,5.73,15.6,5.7,13.3,-2.6
NC(=O)c1cccc(Nc2nccc(Nc3cccc4[nH]ncc34)n2)c1,96.8,24.5,73.7,39.2,100,-1.55,31.9,2.55,24.3,2.67,39.2,-4,0.69,0.64,29,-3.17,13.3,-4.57,6.87,-0.32
CS(=O)(=O)CCNCc1ccc(-c2ccc3ncnc(Nc4ccc(OCc5cccc(F)c5)c(C(F)(F)F)c4)c3c2)o1,2.73,2.77,-1.87,0.77,-1.89,3.11,7.45,1.28,2.47,3.22,8.1,5.38,4.64,4.62,7.1,3.92,5.23,3.56,4.74,-1.09
